Results filed as inconclusive are left out. Active and inactive are the calls of the source. Unless noted, the call rests on the fitted dose curve; in most records, active means well fitted curve in the direction sought with a large enough effect in the repeat runs; inconclusive means weak or mixed curves; inactive means no such curve, though single readings can be large; an effect the other way counts as inactive or inconclusive.
Columns and labels:
[1] = qHTS assay to identify small molecule antagonists of the estrogen related receptor (ERR) signaling pathway from Tox21 library - cell viability counter screen (AID 1224834); further: nearly all actives have a fitted effect of over 30% in size; further: potency means the concentration at half of the fitted maximal effect
How it was run: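 Cytotoxicity of test substances is gauged in the same ERR cells used for the antagonist screen, after 17.5 h of compound treatment at 37 C, by CellTiter-Fluor fluorescence measured after 30 min.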

[2] = biological target: Luciferin 4-monooxygenase (Photinus pyralis) (UniProt P08659); assay: qHTS assay to identify small molecule inhibitors of firefly luciferase (AID 1224835); further: nearly all actives have a fitted effect of over 25% in size; further: potency means the concentration at half of the fitted maximal effect; on activity change, negative = inhibition: series mostly up to about 120 µM
Luciferin 4-monooxygenase (Photinus pyralis), sequence (P08659 whole entry, looked up): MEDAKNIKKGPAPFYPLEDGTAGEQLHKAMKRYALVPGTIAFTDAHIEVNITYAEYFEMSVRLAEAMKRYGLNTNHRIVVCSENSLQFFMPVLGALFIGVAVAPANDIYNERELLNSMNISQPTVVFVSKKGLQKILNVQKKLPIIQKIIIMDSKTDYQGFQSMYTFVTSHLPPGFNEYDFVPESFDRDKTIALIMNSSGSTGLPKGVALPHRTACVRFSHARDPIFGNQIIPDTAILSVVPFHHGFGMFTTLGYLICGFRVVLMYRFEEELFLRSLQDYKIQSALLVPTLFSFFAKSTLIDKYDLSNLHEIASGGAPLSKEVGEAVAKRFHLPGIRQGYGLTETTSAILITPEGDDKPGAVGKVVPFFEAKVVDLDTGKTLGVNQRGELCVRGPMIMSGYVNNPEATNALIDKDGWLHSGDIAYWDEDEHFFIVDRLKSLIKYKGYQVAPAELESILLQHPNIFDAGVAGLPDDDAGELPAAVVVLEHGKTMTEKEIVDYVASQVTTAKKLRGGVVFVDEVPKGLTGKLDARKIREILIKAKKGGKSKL
How it was run: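 Inhibition of purified Photinus luciferase is measured by luminescence. Substrate levels (D-luciferin, ATP) sit at their KM values. Each compound is tested in a concentration series.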

[3] = biological target: Nuclear receptor subfamily 1 group I member 3 (Homo sapiens) (UniProt Q14994); assay: qHTS assay to identify small molecule antagonists of the constitutive androstane receptor (CAR) signaling pathway (AID 1224838); further: nearly all actives have a fitted effect of over 40% in size; further: potency means the concentration at half of the fitted maximal effect
Nuclear receptor subfamily 1 group I member 3 (Homo sapiens), sequence (Q14994 whole entry, looked up): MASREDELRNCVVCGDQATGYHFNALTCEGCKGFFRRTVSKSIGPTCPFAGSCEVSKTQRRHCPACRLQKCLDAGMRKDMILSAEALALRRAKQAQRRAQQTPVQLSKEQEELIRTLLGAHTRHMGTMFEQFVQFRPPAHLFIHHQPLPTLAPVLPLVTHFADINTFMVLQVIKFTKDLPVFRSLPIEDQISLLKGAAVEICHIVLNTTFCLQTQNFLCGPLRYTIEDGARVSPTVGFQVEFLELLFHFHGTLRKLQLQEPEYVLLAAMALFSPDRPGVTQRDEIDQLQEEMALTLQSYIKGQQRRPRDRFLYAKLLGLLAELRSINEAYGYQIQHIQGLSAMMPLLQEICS
How it was run: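 Compounds were titrated across 15 concentrations onto HepG2 cells double-stably expressing hCAR and a CYP2B6-2.2kb reporter, together with 50 nM CITCO (final). After 24 h at 37 C, luciferase activity was measured by luminescence.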

[4] = qHTS assay to identify small molecule antagonists of the estrogen related receptor signaling pathway with the pleiotropic PPARgamma coactivator (PGC) from Tox21 10K library - cell viability counter screen (AID 1224840; active means well fitted cell-killing curve with a large enough effect in the repeat runs, not every such curve was filed as active; further: nearly all actives have a fitted effect of over 40% in size)
How it was run: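 Step one, plate 2,000 PGC/ERR cells per well; step two, incubate 6 h at 37 C/5% CO2; step three, pin-transfer compounds; step four, incubate 17.5 h; step five, add CellTiter-Fluor and read fluorescence after 30 min.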

[5] = qHTS assay to identify small molecule antagonists of the estrogen related receptor signaling pathway with the pleiotropic PPARgamma coactivator (PGC) from Tox21 10K library (AID 1224841; call rule not given here; further: actives are mostly falling curves and most rising ones were filed inactive; nearly all actives have a fitted effect of over 50% in size; further: potency means the concentration at half of the fitted maximal effect; on activity, negative = inhibition: series mostly up to about 92 µM)
How it was run: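 Antagonism in this quantitative HTS is taken from loss of luciferase signal in PGC/ERR cells. Cells (2,000/well) are treated with compounds in DMSO after a 6 h settling period and read by One-Glo luminescence after 18 h.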

[6] = biological target: Thyrotropin receptor (Homo sapiens) (UniProt P16473); assay: qHTS assay to identify small molecule agonists of the thyroid stimulating hormone receptor (TSHR) signaling pathway (AID 1224843; calls by dose curve; further: nearly all actives have a fitted effect of over 45% in size)
Thyrotropin receptor (Homo sapiens), sequence (P16473 whole entry, looked up): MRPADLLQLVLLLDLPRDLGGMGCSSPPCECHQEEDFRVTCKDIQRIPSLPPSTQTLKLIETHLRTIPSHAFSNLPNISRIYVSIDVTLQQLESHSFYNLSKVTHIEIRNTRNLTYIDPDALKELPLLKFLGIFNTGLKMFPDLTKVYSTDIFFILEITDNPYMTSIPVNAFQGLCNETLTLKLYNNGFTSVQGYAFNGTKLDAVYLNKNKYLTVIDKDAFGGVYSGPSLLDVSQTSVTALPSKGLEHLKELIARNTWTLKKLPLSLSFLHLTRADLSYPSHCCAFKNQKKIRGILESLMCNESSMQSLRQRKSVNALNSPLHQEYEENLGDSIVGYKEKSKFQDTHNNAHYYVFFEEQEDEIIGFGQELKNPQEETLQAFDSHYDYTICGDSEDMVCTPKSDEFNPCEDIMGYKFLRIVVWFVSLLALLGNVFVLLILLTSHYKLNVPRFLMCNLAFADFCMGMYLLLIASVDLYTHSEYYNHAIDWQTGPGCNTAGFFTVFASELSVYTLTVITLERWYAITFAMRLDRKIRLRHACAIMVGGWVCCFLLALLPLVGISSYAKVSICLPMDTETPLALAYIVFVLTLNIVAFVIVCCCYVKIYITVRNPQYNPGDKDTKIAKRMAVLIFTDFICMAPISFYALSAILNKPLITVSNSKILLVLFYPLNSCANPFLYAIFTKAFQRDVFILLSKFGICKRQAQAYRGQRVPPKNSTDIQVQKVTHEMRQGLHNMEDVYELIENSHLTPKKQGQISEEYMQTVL
How it was run: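 Screening of the Tox21 10K collection used HEK293 cells engineered with TSHR at 800 cells per well. After a 30-min room-temperature compound exposure, HTRF cAMP reagents were added and fluorescence recorded 1 h later.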

[7] = qHTS assay to identify small molecule antagonists of the constitutive androstane receptor (CAR) signaling pathway - cell viability counter screen (AID 1224837); further: nearly all actives have a fitted effect of over 45% in size; further: potency means the concentration at half of the fitted maximal effect
How it was run: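 Multiplexed cytotoxicity read-out for the CAR antagonist screen: double-stable HepG2-CYP2B6-hCAR cells co-treated with 50 nM CITCO (final) and compound over 15 concentrations, incubated 23 hr, then assessed by CellTiter-Fluor fluorescence.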

[8] = qHTS assay to identify small molecule agonists of the constitutive androstane receptor (CAR) signaling pathway - cell viability counter screen (AID 1224836); further: series mostly up to about 92 µM; nearly all actives have a fitted effect of over 45% in size
How it was run: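 Compound titrations (15 concentrations) went onto HepG2-CYP2B6-hCAR cells 4 h after seeding, alongside PK11195 at a final 0.75 uM; a 23 h, 37 C/5% CO2 incubation preceded CellTiter-Fluor viability measurement.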

[9] = biological target: Nuclear receptor subfamily 1 group I member 3 (Homo sapiens) (UniProt Q14994); assay: qHTS assay to identify small molecule agonists of the constitutive androstane receptor (CAR) signaling pathway (AID 1224839);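 further: HepG2 cells stably carrying human CAR and a CYP2B6 luciferase reporter; series mostly up to about 92 µM; nearly all actives have a fitted effect of over 15% in size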
How it was run: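 In this screen, CAR-driven CYP2B6 promoter activity is measured by luminescence in HepG2-CYP2B6-hCAR cells after 24 h with test compounds and 0.75 uM PK11195 (final concentration).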

[10] = qHTS assay to identify small molecule agonists of the estrogen related receptor signaling pathway with the pleiotropic PPARgamma coactivator (PGC) from Tox21 10K library (AID 1224842); further: nearly all actives have a fitted effect of over 15% in size; further: potency means the concentration at half of the fitted maximal effect
How it was run: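 Luminescence from One-Glo (30 min, room temperature) measured after PGC/ERR cells had 18 h at 37 C with pinned compound (23 nL in DMSO). Cells had been seeded at 2,000 per well and pre-incubated 6 h.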
On the % scale 0 is the no-effect control and ±100 the full control effect.

CCC(=O)O[C@]1(C(=O)SCF)[C@H](C)C[C@H]2[C@@H]3C[C@H](F)C4=CC(=O)C=C[C@]4(C)[C@@]3(F)[C@@H](O)C[C@@]21C
inactive: Potency [1] | Potency [2] | Potency [3] | Potency [4] | Potency [5] | Potency [6]

CCN(O)CC
inactive: Potency [1] | Potency [2] | Potency [7] | Potency [4]

CC1(C)C(=O)N(Cl)C(=O)N1Br
inactive: Potency [1] | Potency [8] | Potency [7] | Potency [3] | Potency [9] | Potency [4]

C/C(=N\O)[C@@H](C)NCC(C)(C)CN[C@H](C)/C(C)=N/O
inactive: Potency [1] | Potency [2] | Potency [7] | Potency [4]

C[C@]12C(=O)OC(=O)[C@H]1[C@H]1C=C[C@@H]2C1
inactive: Potency [1] | Potency [2] | Potency [7] | Potency [3] | Potency [9] | Potency [4] | Potency [5] | Potency [10] | Potency [6]

NC(=O)NS(=O)(=O)c1ccc(Cl)cc1
inactive: Potency [1] | Potency [2] | Potency [7] | Potency [9] | Potency [4] | Potency [6]

Clc1cccc(-c2cc(Cl)cc(Cl)c2)c1
inactive: Potency [1] | Potency [2] | Potency [7] | Potency [3] | Potency [4] | Potency [5] | Potency [10]

O=C(O)c1ccccc1Nc1cc(Cl)ccc1C(=O)O
inactive: viability change, negative = cytotoxic [1] -1.64% [at 19 µM] | activity change, negative = inhibition [2] -7.25% [at 23.6 µM] | viability change, negative = cytotoxic [4] -4.89% [at 19 µM] | activity, negative = inhibition [5] 1.12% [at 19 µM] | activation [10] 0.171% [at 19 µM] | activation [6] -5.91% [at 19 µM]

CCCc1c2oc(C(=O)O)cc(=O)c2cc2c(=O)cc(C(=O)O)n(CC)c12
inactive: Potency [1] | Potency [2] | Potency [7] | Potency [9] | Potency [4] | Potency [5] | Potency [10] | Potency [6]

CN1CCN(N)CC1
inactive: Potency [1] | Potency [2] | Potency [3] | Potency [9] | Potency [4] | Potency [6]

NCCC(O)(P(=O)(O)O)P(=O)(O)O
inactive: Potency [1] | Potency [8] | Potency [7] | Potency [3] | Potency [9] | Potency [4] | Potency [5] | Potency [10] | Potency [6]

CC(C)C[C@H](NC(=O)OCC1c2ccccc2-c2ccccc21)C(=O)O
inactive: Potency [1] | Potency [4] | Potency [5]
active: Potency [2] 3.56 µM | Potency [10] 15.4 µM

CCc1nnc(NS(=O)(=O)c2ccc(N)cc2)s1
inactive: Potency [1] | Potency [2] | Potency [9] | Potency [4] | Potency [5] | Potency [10]

CC1(C)O[C@@H]2C[C@H]3[C@@H]4CCC5=CC(=O)CC[C@]5(C)[C@@]4(F)[C@@H](O)C[C@]3(C)[C@]2(C(=O)CCl)O1
inactive: Potency [1] | Potency [2] | Potency [7] | Potency [9] | Potency [4] | Potency [6]

CCCOc1ccc2c(c1)CC[C@@H]1[C@@H]2CC[C@]2(C)C(OC)CC[C@@H]12 (stereo partly drawn)
inactive: Potency [1] | Potency [2] | Potency [7] | Potency [3] | Potency [4] | Potency [5] | Potency [10]

OCC(CBr)(CBr)CBr
active: Potency [2] 70.7 µM
inactive: Potency [1] | Potency [3] | Potency [4] | Potency [6]

CCC(=O)c1ccc2c(c1)N(CCCN(C)C)c1ccccc1S2
inactive: Potency [2] | Potency [3] | Potency [9]
active: Potency [1] 26.6 µM

CCN(CC)CC1CCCCN1CC(=O)N1c2ccccc2C(=O)Nc2cccnc21 (stereo not drawn)
inactive: Potency [1] | Potency [2] | Potency [7] | Potency [4] | Potency [5] | Potency [10] | Potency [6]

NC1=NCC2c3ccccc3Cc3ccccc3N12 (stereo not drawn)
inactive: Potency [1] | Potency [8] | Potency [7] | Potency [3] | Potency [9] | Potency [4]

Cc1nc(-c2ccccn2)ncc1C(=O)Nn1cc(C)c2cc(F)ccc21
inactive: Potency [1] | Potency [2] | Potency [9] | Potency [10] | Potency [6]
active: Potency [7] 24.3 µM | Potency [3] 13.7 µM | Potency [5] 38.6 µM

O=C(C(Cl)Cl)N1CCOC12CCCCC2
inactive: Potency [1] | Potency [2] | Potency [3] | Potency [4] | Potency [5] | Potency [10] | Potency [6]

NCCCN1CCN(CCCN)CC1
inactive: Potency [1] | Potency [2] | Potency [3] | Potency [9] | Potency [4]

CCCNC(C)C(=O)Nc1c(C)csc1C(=O)OC (stereo not drawn)
inactive: Potency [1] | Potency [2] | Potency [7] | Potency [9] | Potency [4] | Potency [5] | Potency [10] | Potency [6]

COc1cc(Cl)ccc1Cl
inactive: Potency [1] | Potency [2] | Potency [7] | Potency [3] | Potency [9] | Potency [4] | Potency [6]

Cc1onc(-c2ccccc2)c1C(=O)Cl
inactive: Potency [1] | Potency [2] | Potency [3] | Potency [4] | Potency [6]

CC(=O)Oc1cc(C(C)C)c(OCCN(C)C)cc1C
inactive: Potency [1] | Potency [2] | Potency [7] | Potency [3] | Potency [4] | Potency [6]

CC(C)C(=O)OCC(C)(C)C(O)C(C)C (stereo not drawn)
inactive: Potency [1] | Potency [2] | Potency [7] | Potency [4] | Potency [6]
